Data on 64 compounds can be found in the antibiotic and cytotoxicity screens of Wong et al. (2023).

The structures appear in SMILES notation. The whole screen tested about 39,000 compounds, of which about 3,300 (8.5%) were called active. This is one part of a sample in which actives are shown more often than they occur.

In this assay the test system is HepG2. As to the kind of experiment: cytotoxicity call (relative viability < 0.9). The settings on record: 10 µM.
Turning to `C[C@@H]1CN([C@@H](C)CO)C(=O)c2cccc(NC(=O)Nc3cccc4ccccc34)c2O[C@H]1CN(C)S(=O)(=O)c1ccc(OC(F)(F)F)cc1`, the cytotoxicity call was “active”.
Turning to `COc1ccc2c3c([nH]c2c1)[C@@H](CO)N(CC1CCCCC1)C[C@]13CCN(CC1)C(=O)NC1CCCC1`, the cytotoxicity call is “inactive”.
The result for `C[C@@H]1CN([C@@H](C)CO)C(=O)Cc2cc(NC(=O)Nc3cccc4ccccc34)ccc2O[C@@H]1CN(C)Cc1ccncc1` reads “active”.
Next, `C[C@H](CO)N1C[C@H](C)[C@@H](CN(C)S(=O)(=O)c2cccs2)Oc2ccc(NS(=O)(=O)c3cn(C)cn3)cc2CC1=O`: “inactive”.
The result for `Cc1nc(N)sc1-c1ccnc(Nc2ccc(N3CCOCC3)cc2)n1` reads “active”.
Take `C=C[C@@H]1C[C@]1(NC(=O)[C@@H]1C[C@@H]2CN1C(=O)[C@H](C(C)(C)C)NC(=O)O[C@@H]1C[C@H]1CCCCCc1nc3ccc(OC)cc3nc1O2)C(=O)NS(=O)(=O)C1CC1`: the cytotoxicity call is “inactive”.
The result for `Cc1ccc(S(=O)(=O)Nc2ccc3c(c2)C(=O)N([C@H](C)CO)C[C@H](C)[C@@H](CN(C)Cc2ccc(Cl)c(Cl)c2)OCCCC[C@@H](C)O3)cc1` reads “inactive”; that for `C[C@H]1CN([C@@H](C)CO)C(=O)Cc2cc(NC(=O)Cn3cnnn3)ccc2O[C@H]1CN(C)Cc1ccc(Oc2ccccc2)cc1`, “inactive”.
For the compound `C[C@@H]1CN([C@@H](C)CO)C(=O)c2cc(NC(=O)Nc3ccc(C(F)(F)F)cc3)ccc2O[C@H]1CN(C)Cc1ccccc1`, the cytotoxicity call was “inactive”.
On to `Cc1noc(C)c1S(=O)(=O)N(C)C[C@H]1Oc2ccc(NS(=O)(=O)c3ccc(F)cc3)cc2CC(=O)N([C@@H](C)CO)C[C@H]1C`, for which the cytotoxicity call is “inactive”.
Next, `COCC(=O)N1C[C@H](C)[C@H](OC)CN(C)C(=O)c2ccc(NC(=O)c3ccc(OC)cc3)cc2OC[C@@H]1C`: “inactive”.
The result for `C[C@@H]1CN([C@@H](C)CO)C(=O)c2cc(C#Cc3cccnc3)cnc2O[C@@H]1CN(C)Cc1ccc(F)cc1` reads “inactive”; that for `CN(C)CC(=O)N[C@@H]1CC[C@H](CCNC(=O)C2CC2)O[C@H]1CO`, “inactive”.
Next, `C[C@@H]1O[C@H](O[C@@H]2[C@H](O)C[C@@]3(C)[C@@H](CC[C@]4(C)[C@H]3CC=C3[C@H]5CC(C)(C)CC[C@@]5(C(=O)O[C@H]5O[C@@H](C)[C@@H](O)[C@H](O[C@H]6OC[C@@H](O)[C@@H](O)[C@@H]6O)[C@H]5O[C@@H]5O[C@H](C)[C@H](O)[C@H](O[C@@H]6OC[C@H](O)[C@H](O[C@@H]7O[C@H](C)[C@@H](O)[C@H](O)[C@@H]7O)[C@H]6O)[C@H]5O)[C@@H](O)C[C@@]34C)[C@]2(C)CO)[C@@H](O)[C@H](O[C@H]2OC[C@@H](O)[C@@H](O[C@H]3OC[C@@H](O[C@H]4OC[C@@](O)(CO)[C@@H]4O)[C@@H](O)[C@@H]3O)[C@@H]2O)[C@@H]1O`: “inactive”.
Consider `Cc1cn([C@H]2C[C@H](O)[C@@H](CO)O2)c(=O)[nH]c1=O`, for which the cytotoxicity call was “inactive”.
Next, `CN(C)CC(=O)N1CC(=O)N2[C@H](CO)[C@@H](c3ccc(C#Cc4cccnc4)cc3)[C@@H]2C1`: “inactive”; `Cc1noc(C)c1NC(=O)N(C)C[C@@H]1OCCCC[C@H](C)Oc2ccc(NS(=O)(=O)c3ccccc3)cc2C(=O)N([C@@H](C)CO)C[C@H]1C`: “inactive”; `C[C@@H]1CN([C@H](C)CO)C(=O)Cc2cc(NC(=O)Nc3ccccc3)ccc2O[C@H]1CN(C)Cc1ccc(C(F)(F)F)cc1`: “inactive”.
Next, `C[C@@H]1CN([C@@H](C)CO)C(=O)Cc2cc(NC(=O)Nc3ccc(C(F)(F)F)cc3)ccc2O[C@@H]1CN(C)Cc1ccc(Cl)c(Cl)c1`: “active”; `CON=C(C(=O)NC1C(=O)N2C(C(=O)[O-])=C(CSc3nc(=O)c([O-])nn3C)CSC12)c1csc(N)n1.O.O.O.[Na+].[Na+]` (stereo not given): “inactive”.
The result for `C[C@H]1CN([C@@H](C)CO)C(=O)Cc2cc(NC(=O)CCN3CCOCC3)ccc2O[C@@H]1CN(C)S(=O)(=O)c1ccccc1` reads “inactive”; that for `CC(C)(C)c1cc(C(=O)NN)no1`, “inactive”; that for `CC[C@@H](O[Si](C#C[Si](C(C)C)(C(C)C)C(C)C)(C(C)C)C(C)C)c1cn([C@H](CO)Cc2ccccc2)nn1`, “inactive”.
For the compound `OCCN1CCN(c2ncnc3c2ncn3[C@H]2CN(Cc3ccccc3)C[C@@H](CO)O2)CC1`, the cytotoxicity call is “inactive”.
In the case of `COc1ccc(S(=O)(=O)Nc2ccc3c(c2)CC(=O)N([C@H](C)CO)C[C@@H](C)[C@H](CN(C)Cc2ccc(-c4ccccc4)cc2)O3)cc1`, the cytotoxicity call is “active”.
Next, `O=S(=O)(NCCCN(CCCc1ccccc1)CCCc1ccccc1)c1cccc2cnccc12`: “inactive”; `COCCN1CCC(N(Cc2ccc(-c3ccc(C(F)(F)F)cc3)cc2)C(=O)Cn2c(SCc3cccc(F)c3F)cc(=O)c3ccccc32)CC1`: “active”; `COc1ccc(C2=N[C@H](c3ccc(Cl)cc3)[C@H](c3ccc(Cl)cc3)N2C(=O)N2CCNC(=O)C2)c(OC(C)C)c1`: “inactive”.
Consider `C[C@@H]1CCCCO[C@@H](CN(C)Cc2ccccc2)[C@H](C)CN([C@@H](C)CO)C(=O)c2cc(NC(=O)CCC(F)(F)F)ccc2O1`, for which the cytotoxicity call is “inactive”.
On to `COc1ccc(S(=O)(=O)Nc2cccc3c2O[C@H](CN(C)S(=O)(=O)c2c(C)noc2C)[C@@H](C)CN([C@H](C)CO)C3=O)cc1`, for which the cytotoxicity call was “inactive”.
Next, `COc1ccc(NC(=O)Nc2ccc3c(c2)C(=O)N([C@H](C)CO)C[C@H](C)[C@@H](CN(C)Cc2ccc(Cl)c(Cl)c2)O3)cc1`: “inactive”.
Next, `C[C@@H]1CN([C@@H](C)CO)C(=O)c2c(c3ccccc3n2C)-c2ccccc2CO[C@@H]1CN(C)Cc1ccc2c(c1)OCO2`: “inactive”; `COc1cccc(S(=O)(=O)N[C@H]2CC[C@@H](CC(=O)NC3CCC3)O[C@@H]2CO)c1`: “inactive”.
Next, `COc1ccccc1C#Cc1ccc2c(c1)O[C@@H](CN(C)Cc1cccnc1)[C@H](C)CN([C@H](C)CO)S2(=O)=O`: “active”.
Regarding `COc1ccc(CN(C)C[C@H]2Oc3ccc(NC(=O)Nc4cccc5ccccc45)cc3C(=O)N([C@@H](C)CO)C[C@H]2C)cc1`, the cytotoxicity call was “inactive”.
Next, `CC(C)NC(=O)N(C)C[C@@H]1Oc2ccc(NC(=O)CCC(F)(F)F)cc2C(=O)N([C@H](C)CO)C[C@H]1C`: “inactive”; `COc1ccc(C(=O)NC(CO)(CO)CO)cc1OC`: “inactive”.
Take `CC(C)NC(=O)Nc1ccc2c(c1)CC(=O)N([C@H](C)CO)C[C@H](C)[C@H](CN(C)S(=O)(=O)c1ccccc1)O2`: the cytotoxicity call was “inactive”.
The result for `Cc1c(C(=O)Nc2ccc3ccccc3c2)oc2ccccc12` reads “active”.
For the compound `C[C@@H]1CN([C@H](C)CO)C(=O)c2cccc(NC(=O)c3ccncc3)c2O[C@@H]1CN(C)S(=O)(=O)c1cn(C)cn1`, the cytotoxicity call was “inactive”.
Next, `COC(=O)[C@@H]1N2C(=O)[C@@H](N3C[C@](C)(OC)O[C@@H](Cc4ccccc4)[C@H]3/C=C/C3CC3)[C@H]2SC1(C)C`: “inactive”; `COC[C@H](NC(=O)c1cnc(C)s1)C(=O)N[C@@H](COC)C(=O)N[C@@H](Cc1ccccc1)C(=O)[C@@]1(C)CO1`: “active”.
On to `C#CCN1[C@H](/C=C/C2CC2)[C@H](Cc2ccccc2)OC(=O)[C@@H]1Cc1ccc(-n2cc(COc3ccccc3/C=C(C)/C=C/C(=O)NO)nn2)cc1`, for which the cytotoxicity call was “active”.
The result for `C[C@H]1CCCCO[C@H](CN(C)C(=O)Nc2cccc3ccccc23)[C@@H](C)CN([C@@H](C)CO)C(=O)c2cc(NS(C)(=O)=O)ccc2O1` reads “inactive”.
Consider `C[C@H](CO)N1C[C@H](C)[C@H](CN(C)Cc2ccc(C(F)(F)F)cc2)Oc2ccc(NC(=O)CCC(F)(F)F)cc2CC1=O`, for which the cytotoxicity call was “inactive”.
The result for `COc1ccc(CN(C)C[C@@H]2Oc3ccc(NC(=O)Nc4cccc5ccccc45)cc3CC(=O)N([C@@H](C)CO)C[C@@H]2C)cc1` reads “active”; that for `COc1ccc([Si](C)(C)[C@@H]2[C@@H](CCO)O[C@]3(C(=O)N(Cc4ccccc4)c4ccc(N5CCCCC5=O)cc43)[C@H]2C)cc1`, “inactive”; that for `COc1ccc(-c2c(C)oc3ccc(Cl)cc23)cc1`, “active”.
Next, `CC(C)[Si]1(C(C)C)OCc2cc(-c3ccc(-c4ccc(Cl)c(Cl)c4)o3)nc(-c3ccc(Oc4ccccc4)cc3)c21`: “inactive”; `COc1ccc([C@@H]([C@H](Cc2ccccc2)OC(C)=O)N2C[C@H](CC(=O)N(C)C)[C@@H]3C(=NO[C@H]3c3ccccc3)[C@@H]2Cc2ccccc2)cc1`: “inactive”.
Next, `C[C@@H]1CCCCO[C@@H](CN(C)Cc2ccc(Cl)c(Cl)c2)[C@H](C)CN([C@H](C)CO)C(=O)c2cc(NC(=O)C3CCCCC3)ccc2O1`: “active”.
For the compound `C[C@@H]1CN([C@@H](C)CO)C(=O)c2cccc(NC(=O)Nc3ccc(C(F)(F)F)cc3)c2O[C@@H]1CN(C)C(=O)NC1CCCCC1`, the cytotoxicity call was “inactive”.
Next, `C[C@@H]1CN([C@H](C)CO)C(=O)c2cc(NC(=O)Nc3ccc(C(F)(F)F)cc3)ccc2O[C@@H](C)CCCCO[C@H]1CN(C)C(=O)c1ccccc1`: “inactive”; `CO[C@H]1O[C@H](CO)[C@@H](OC(=O)Nc2ccccc2-c2ccccc2)[C@H](OC(=O)Nc2ccc3c(c2)OCO3)[C@H]1OC(=O)Nc1ccc2c(c1)OCO2`: “inactive”.
Next, `CCn1cc(C(=O)O)c(=O)c2cc(F)c(N3CCNC(C)C3)c(F)c21.Cl` (stereo not given): “inactive”.
Next, `C[C@@H]1CN([C@H](C)CO)C(=O)Cc2cc(NS(=O)(=O)c3ccc(F)cc3)ccc2O[C@@H]1CN(C)S(=O)(=O)c1cn(C)cn1`: “inactive”; `C[C@H]1CN([C@@H](C)CO)C(=O)c2cccc(NC(=O)C3CC3)c2O[C@@H]1CN(C)S(=O)(=O)c1ccc(F)cc1`: “inactive”.
In the case of `C[C@H](CO)N1C[C@H](C)[C@@H](CN(C)C(=O)C2CCOCC2)Oc2cc(-c3ccc(C(=O)N(C)C)cc3)ccc2S1(=O)=O`, the cytotoxicity call is “inactive”.
Next, `CC(/C=C/C(=O)NO)=C\c1ccccc1OCc1cn(CCNC(=O)[C@@H](NS(=O)(=O)c2ccc(C)cc2)C(C)C)nn1`: “inactive”.
Next, `COc1ccc(NC(=O)Nc2ccc3c(c2)C(=O)N([C@H](C)CO)C[C@H](C)[C@@H](CN(C)S(=O)(=O)c2ccc(F)cc2)OCCCC[C@@H](C)O3)cc1`: “inactive”; `CC(C)(C)[S@](=O)N1Cc2cc(C(=O)N3CCc4ccccc4C3)nc(-c3cccc(-c4cccnc4)c3)c2[C@@H]1CCO`: “inactive”; `C[C@@H]1CCCCO[C@@H](CN(C)CC2CCCCC2)[C@H](C)CN([C@H](C)CO)C(=O)c2cc(NS(=O)(=O)c3ccc(Cl)cc3)ccc2O1`: “active”.
On to `COC(=O)C1=CO[C@@H](O[C@@H]2O[C@H](CO)[C@@H](O)[C@H](O)[C@H]2O)[C@@H]2[C@@](C)(O)[C@@H](OC(=O)/C=C/c3ccc(O)cc3)C[C@]12O`, for which the cytotoxicity call is “inactive”.
Next, `NC(=O)OCC(COC(N)=O)c1ccccc1`: “inactive”.
